This is an account of results in PubChem BioAssay (NCI).

This is part of a sample that, as a whole, favours compounds with a hit. Of some 83,000 tested, about 20% had one in any assay.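 In brief: 96-well plates, 48 h treatment, single concentration, percent growth endpoint.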 Values without a mark were called inactive. The source made the active and inactive calls. The calls were made as follows: active = growth percent below 10; inactive = the rest.

Some test systems named below: NCI-H23 lung; NCI-H226 lung; NCI-H322M lung; HOP-62 NSCLC; NCI-H460 lung; HOP-92 NSCLC; NCI-H522 lung; A549/ATCC NSCLC; 786-0 renal; COLO 205 colon.
Common to all, as to assay: NCI-60 one-dose screen, 48 h (100 = growth as untreated, 0 = no growth, -100 = all killed)
Common to all, as to details: 10 µM unless noted

Consider `O=C1Nc2ccccc2C12CC(c1ccccc1)=NN2` (centres undefined), for which the growth is 70% with NCI-H23 lung; 79.3% in the test on NCI-H226 lung; 66.3% in the test on NCI-H322M lung; 58.6% in the test with HOP-62 NSCLC; 33.2% in the test on NCI-H460 lung; 59.2% in the test with HOP-92 NSCLC. The growth is 24.6% in the test on NCI-H522 lung, 39.3% in the test on A549/ATCC NSCLC, 61.7% in the test on 786-0 renal and 31.4% with COLO 205 colon.

On to `CCOC(=O)c1cnc2ccc(Br)cc2c1Nc1cccc(S(=O)(=O)NC)c1`, for which the growth is 84.7% in the test on NCI-H23 lung; 90.8% in the test with NCI-H226 lung; 98.3% with NCI-H322M lung; 92.3% with HOP-62 NSCLC; 102% in the test on NCI-H460 lung; 102% with HOP-92 NSCLC. The growth with NCI-H522 lung was 83.6%; in the test on A549/ATCC NSCLC, 104%; with 786-0 renal, 103%; in the test on COLO 205 colon it was 128%.

Regarding `Cn1c2ccccc2c2c3c(c4c5ccccc5n(CCCCCC#N)c4c21)C(=O)N(O)C3=O`, the growth was 4.85% (active) with NCI-H23 lung; 25.1% in the test with NCI-H226 lung; 48.8% in the test with NCI-H322M lung; 27.2% with HOP-62 NSCLC; 2.84% (active) with NCI-H460 lung; -11.2% (active) with HOP-92 NSCLC. Besides, the values for the growth in the test with NCI-H522 lung, in the test on A549/ATCC NSCLC and in the test on COLO 205 colon were -51.9% (active), 34.2% and 62.8%, respectively.

Take `COC(/C=C/c1ccc([N+](=O)[O-])cc1)OC`: the growth in the test with NCI-H23 lung is 96.5%; in the test with NCI-H226 lung it was 106%; in the test on NCI-H322M lung, 101%; in the test on HOP-62 NSCLC, 114%; in the test with NCI-H460 lung, 112%; with HOP-92 NSCLC, 85%. In addition, the growth in the test with NCI-H522 lung was 86.9%; with A549/ATCC NSCLC, 95.4%; in the test with COLO 205 colon it was 110%.

In the case of `O=[N+]([O-])c1cccc(C2CC(c3ccccc3)=Nc3ccccc3S2)c1` (centres undefined), the growth was 87.9% in the test with NCI-H23 lung; 96.6% with NCI-H226 lung; 99.6% with NCI-H322M lung; 98.5% with HOP-62 NSCLC; 106% in the test with NCI-H460 lung; 91.1% in the test on HOP-92 NSCLC. Further, the growth is 76.7% in the test on NCI-H522 lung, 88.6% in the test with A549/ATCC NSCLC, 97.1% in the test on 786-0 renal and 98.9% in the test with COLO 205 colon.

As for `COc1ccc(CCN2CCCn3c2nc2ccccc2c3=O)cc1`, the growth with NCI-H23 lung was 32.7%; in the test on NCI-H226 lung, 37.3%; in the test on NCI-H322M lung, 45.4%; in the test with HOP-62 NSCLC it was 48.1%; with NCI-H460 lung, 10.7%; in the test on HOP-92 NSCLC, 46.5%. Moreover, the growth was 12.2% in the test with NCI-H522 lung, 28.6% in the test with A549/ATCC NSCLC and -10.2% (active) in the test on COLO 205 colon.

In the case of `CCCCCCCCCc1cc(CN2CCCCC2)c(O)c(CN2CCCCC2)c1`, the growth is 39.4% in the test with NCI-H23 lung; 75.9% in the test on NCI-H226 lung; 88.4% with NCI-H322M lung; 78.4% with HOP-62 NSCLC; 49.1% in the test on NCI-H460 lung; 12.7% in the test with HOP-92 NSCLC. The growth in the test on NCI-H522 lung is 49.2%; with A549/ATCC NSCLC it was 61.9%; in the test with COLO 205 colon it was 64.3%.

In the case of `COc1cc(/C=N/N(C)C)ccc1O`, the growth in the test with NCI-H23 lung was 105%; with NCI-H226 lung, 91.5%; with NCI-H322M lung, 99.1%; with HOP-62 NSCLC, 91.4%; in the test on NCI-H460 lung, 105%; in the test on HOP-92 NSCLC it was -18.7% (active). For the same molecule, the growth in the test with NCI-H522 lung is 87.7%; in the test with A549/ATCC NSCLC, 84.1%; in the test on 786-0 renal it was 109%; in the test with COLO 205 colon, 108%.

As for `CN1CCN(Cc2ccc(NC(=O)c3[nH]ncc3Nc3ncnc4c3CCC4)cc2)CC1`, the growth with NCI-H23 lung was 5.19% (active); in the test with NCI-H226 lung, 9.05% (active); with NCI-H322M lung, 16.5%; with HOP-62 NSCLC, 22.6%; in the test on NCI-H460 lung, 6.72% (active); with HOP-92 NSCLC it was -33% (active). The values for the growth in the test on NCI-H522 lung, with A549/ATCC NSCLC and with COLO 205 colon were 13.7%, 17.2% and -37.5% (active), respectively.

In the case of `CN1CCN(Cc2ccc(NC(=O)c3[nH]ncc3Nc3ncnc4[nH]ccc34)cc2)CC1`, the growth with NCI-H23 lung is -12.2% (active); in the test on NCI-H226 lung, -21.3% (active); in the test on NCI-H322M lung, 3.32% (active); in the test with HOP-62 NSCLC, 14.1%; in the test on NCI-H460 lung, 2.62% (active); in the test on HOP-92 NSCLC, -7.91% (active). Moreover, the growth was 1.39% (active) in the test with NCI-H522 lung, 11.4% in the test with A549/ATCC NSCLC and -51% (active) with COLO 205 colon.

`COc1ccc(-n2cc(-c3ccccc3)c3c(SCC(=O)N/N=C/c4ccc([N+](=O)[O-])cc4)ncnc32)cc1`: the growth is 88.9% with NCI-H23 lung; 84.2% with NCI-H226 lung; 106% with NCI-H322M lung; 100% with HOP-62 NSCLC; 113% in the test with NCI-H460 lung; 98.3% in the test on HOP-92 NSCLC. For the same molecule, the growth with NCI-H522 lung was 91.5%; in the test on A549/ATCC NSCLC it was 105%; in the test with 786-0 renal it was 95.3%; with COLO 205 colon it was 109%.

For the molecule `COc1cc2c(cc1O)CCc1cc(O)cc(OC)c1-2`, the growth is 99.3% in the test with NCI-H23 lung; 87.4% in the test on NCI-H226 lung; 101% in the test on NCI-H322M lung; 105% with HOP-62 NSCLC; 93.8% in the test with NCI-H460 lung; 103% with HOP-92 NSCLC. For the same molecule, the growth in the test with NCI-H522 lung is 61.5%; in the test on A549/ATCC NSCLC, 87.6%; in the test with 786-0 renal, 97.1%; in the test on COLO 205 colon, 110%.

For `CC1=C(NCCN2CCCC2)C(=O)c2c(OCc3ccc(F)c(Cl)c3)cccc2C1=O`, the growth with NCI-H23 lung was 69.8%; in the test on NCI-H226 lung, 90.4%; in the test on NCI-H322M lung it was 64.3%; in the test with HOP-62 NSCLC, 68.8%; with NCI-H460 lung it was 57.7%; with HOP-92 NSCLC, 57.1%. The growth in the test on NCI-H522 lung is 76%; in the test with A549/ATCC NSCLC it was 78.3%; with 786-0 renal, 63.6%; in the test on COLO 205 colon, 69.5%.
